Screening data from PubChem.
Most compounds without a hit are left out; they make up all but 5.5% or so of the library.
Sfp PPTase inh: inhibitors of Bacillus subtilis Sfp phosphopantetheinyl transferase; Q9F4F7; Biochemical Sfp PPTase activity, qHTS; Potency, µM, inactives show largest response in the series, negative = inhibition, most hits filed as inhibitors; actives 3.5% (n = 310,000);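 also: the enzyme is Sfp with the accession as filed and its product quenches rhodamine fluorescence; potency is read from the fitted curve at half-maximal effect; 0% = enzyme reaction without inhibitor and -100% = no enzyme wells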
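Step 1, compound plus 15 nM Sfp-PPTase, 15 min, room temperature. Step 2, add rhodamine-CoA (5 uM) and BHQ-2-YbbR (12.5 uM). Step 3, read 525/598 nm fluorescence at 0 and 30 min.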
ELG1 DNA repair: ELG1-dependent DNA repair inhibition | AID 504467 | HEK293T ELG1-luciferase reporter, luminescence, 16 h; DNA damage induced by 5-fluorouridine | actives 2.3% (n = 330,000) | Potency, µM (series often up to 46.1 µM), inactives show at the top dose activity change, negative = inhibition, actives largely listed as inhibitors; also: potency is read from the fitted curve at half-maximal effect; nearly all actives have a fitted effect of over 55% in size
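DMSO vehicle served as the neutral condition. Each well held 2,000 cells given 5-fluorouridine plus compound; after 16 hr at 37 °C/5% CO2, ONE-Glo was added and luciferase measured 30 min later.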
Giardia killer: Giardia lamblia killing; AID 540267; actives 0.15% (n = 340,000); Giardia lamblia trophozoite viability; activity change, % at 7.66 µM, hits read low; in the data active = activity change below about -80%; inconclusive = between about -30% and that limit;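 also: parasites exposed to compound for two days anaerobically before the ATP read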
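Viability, read as ATP luminescence: trophozoites at 100 cells/well, compound added, 48 hrs anaerobic at 37 deg C, then 15-30 min room-temperature development before reading.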
FBPA coupling cs: coupling enzyme interference in Giardia aldolase counter-screen. coupling enzyme system counterscreen, AmpLite Red fluorescence. activity change, negative = inhibition, % at 58.2 µM, hits read low. actives 0.67% (n = 290,000). AID 2472; in the data active = activity change below about -30%
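Activity here indicates interference with the coupling reaction, not aldolase inhibition. Compounds at 57.5 uM final met coupling enzymes for 10 min at RT; substrate and AmpLite Red detection followed, with a 525/598 nm fluorescence read after 20 min.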
* = called active by the depositor; ? = inconclusive; . = no result shown. Unless noted, calls follow the shape of the dose curve; as a rule, active = well fitted curve in the direction sought with a large enough effect; inconclusive = small, poorly fitted or top-dose-only effect, or another doubt; inactive = no such curve, though single readings can be large; an effect the other way counts as inactive or inconclusive. Unless noted, % is scaled to controls: 0 for no effect and ±100 for the full control effect.

SMILES | Sfp PPTase inh | ELG1 DNA repair | Giardia killer | FBPA coupling cs
O=C(c1cc(C(F)(F)F)cc(C(F)(F)F)c1)N1CCC2(CCCN(Cc3nccs3)C2)CC1 | 21.5% | . | . | -1.8
c1ccc(C2CSc3ccccc3N2)cc1 (configuration not stated) | 56.2µM* | ? | -16.1 | -1.8
O=C(O)c1ccc2c(c1)C(=O)N([C@H](Cc1ccc(O)c(O)c1)C(=O)O)C2=O | 79.4µM* | . | . | 0.4
COCCNC(=S)NCCCNc1nc2cc3c(cc2cc1C#N)OCO3 | 14.1µM* | 0.0% | -15.8 | -25.5
Cc1ccc(C(=O)N/C(=C\c2ccccc2)C(=O)NCCN2CCOCC2)cc1 | 0.9% | 16.2% | -3.0 | 2.2
CCOC(=O)c1sc(NC(=O)CSc2nc3cccnc3n2C)nc1C | 17.8% | ? | 7.0 | -0.4
COc1cc2c(cc1OC)C(C)N(C(=O)c1cccc([N+](=O)[O-])c1)CC2 (configuration not stated) | 6.1% | 18.3µM* | -8.0 | -0.9
Cc1ccccc1NC(=O)c1c(C)[nH]c(=S)c(C#N)c1-c1ccc(Cl)cc1 | -10.4% | 10.8% | 1.3 | 10.8
O=C(c1cc(Cl)cc(Cl)c1)N1CCN(c2cc(C(F)(F)F)nc3ccccc23)CC1 | 3.3% | 20.6µM* | -2.9 | -3.0
CCc1c(C#N)sc(C(N)=O)c1CC | 6.0% | 10.3µM* | -23.5 | 0.5
O=C1c2ccccc2-c2onc3ccc(NCc4ccco4)c1c23 | -15.3% | 0.6% | 6.0 | -42.8*
C=CCn1cc(C(=O)N2CCN(c3ccccc3)CC2)c(=O)c2cc(S(=O)(=O)N3CCCC3)ccc21 | 11.1% | -1.4% | -12.2 | .
CC(NC(=O)c1ccccc1)c1nnc(SCC(=O)NC2CCCC2)n1C (configuration not stated) | 6.4% | 21.9% | -19.7 | 1.1
COc1ccccc1N1CCN(/N=C/c2cc(OC)c(O)c(OC)c2)CC1 | 39.8µM* | -2.2% | -1.6 | -6.6
O=C(NCc1ccccc1F)C1CCCN1C(=O)Nc1ccccc1 (configuration not stated) | 10.7% | -3.9% | 3.5 | 1.5
COc1cc(C(N)=O)cc(Cl)c1OC | 6.2% | -8.0% | 9.7 | 1.1
CCC(=O)NC(=S)NNC(=O)c1ccc([N+](=O)[O-])cc1 | 79.4µM* | 6.1% | ? | -10.6
NNC(=O)c1oc2nc(-c3ccc(Cl)cc3)cc(-c3ccccc3)c2c1N | 1.3% | 16.4µM* | ? | 0.8
CC(=O)NN1C(=O)c2ccc3c4c(ccc(c24)C1=O)C(=O)N(NC(C)=O)C3=O | 6.6% | ? | 1.2 | -32.1*
COc1ccc(C2NC(=S)N(c3ccccc3)C(C)=C2C(=O)Nc2ccccc2)cc1 (configuration not stated) | 89.1µM* | -0.4% | 14.2 | 1.3
CCOC(=O)c1sc2nc(CC(=O)OC)nc(N3CCN(c4ccccn4)CC3)c2c1C | ? | 9.2µM* | -11.6 | -4.4
CCOC(=O)/C(C#N)=C/c1c(Oc2cccc(C)c2)nc2c(C)cccn2c1=O | 89.1µM* | 0.7% | -1.7 | 6.6
COc1cc(-c2ccc3sc(-c4ccsc4)c(C#CCO)c3c2)cc(OC)c1OC | . | 9.2µM* | 15.8 | .
COc1ccc(/C=C2\SC(=S)N(CCC(=O)NC3C=CS(=O)(=O)C3)C2=O)cc1 (configuration not stated) | 5.5% | 27.8% | -25.5 | 5.2
Cc1ccc(S(=O)(=O)N2CCCCC2)cc1NC(=O)CNCc1ccco1 | 6.31µM* | -6.6% | 8.0 | 2.6
SMILES | Sfp PPTase inh | ELG1 DNA repair | Giardia killer | FBPA coupling cs
Cc1ccc(N2C(=O)[C@@H]3[C@H](C2=O)C2CCCN2[C@@H]3C(=O)c2ccccc2)cc1 (some centres not stated) | 56.2µM* | ? | -4.1 | -17.2
CC1(C)CC(=O)C2=C(C1)c1c(ccc3ccccc13)NC2c1cc([N+](=O)[O-])cc([N+](=O)[O-])c1O (configuration not stated) | 3.98µM* | -7.8% | -10.9 | 16.7
Cc1c(C#N)sc(C(N)=O)c1C | 10.9% | -3.6% | 17.9 | -0.5
O=C(O)c1cc2c(cn1)[nH]c1ccccc12 | 1.6% | ? | -1.6 | -6.9
O=C(CCC1CCCN(C(=O)c2ccc3c(c2)OCCO3)C1)NCc1ccccc1F (configuration not stated) | 5.8% | ? | 7.7 | 1.2
COc1ccc(C2CC(c3ccccc3)=NN2C(=O)COC(=O)c2cccc(O)c2)cc1 (configuration not stated) | . | 16.4µM* | 1.5 | .
COc1cc2cc(C)c(Br)c(OC)c2cc1OC | . | . | -3.9 | .
O=C(O)C1CCCCC1C(=O)Nc1ccc(S(=O)(=O)N2CCOCC2)cc1 (configuration not stated) | . | . | 6.7 | .
CSCC[C@H](NC(=O)[C@H](Cc1ccccc1)NC(=O)[C@H](Cc1cnc[nH]1)NC(=O)CNC(=O)[C@@H](NC(=O)[C@H](C)NC(=O)[C@H](Cc1c[nH]c2ccccc12)NC(=O)[C@H](CC(C)C)NC(=O)[C@H](CC(N)=O)NC(=O)CN)[C@@H](C)O)C(N)=O | -3.3% | . | . | -1.4
COc1ccc(C=C2c3ccccc3C(=O)c3ccccc32)cc1O | ? | . | . | 0.0
Cc1ccc(S(=O)(=O)N2CCN(c3nc(C(N)=O)nc4ccccc34)CC2)cc1 | . | . | 14.3 | .
COC(=O)/C=C/c1cc(O)ccc1O | 50.1µM* | . | . | .
CCOC(=O)/C=C/S(=O)(=O)c1ccc(NC(C)=O)cc1 | 39.8µM* | ? | -11.0 | -1.7
COc1ccc(CN(C)CC(=O)Nc2cc(OC)c([N+](=O)[O-])cc2C)c(OC)c1 | 1.3% | 16.4µM* | -7.2 | -3.2
CCC(C)N(C(=O)CSc1nc2ccc(OC)cc2[nH]1)C1CCS(=O)(=O)C1 (configuration not stated) | . | 25.8% | -0.8 | .
COc1cc(C(=S)N2CCOCC2)ccc1OC(=O)/C=C/c1ccco1 | 56.2µM* | -19.3% | ? | -2.8
CSCCC(NC(=O)COc1ccccc1)C(=O)N1CC(C)OC(C)C1 (configuration not stated) | . | 8.3% | -5.6 | .
COCCNC(=O)C(c1ccc(C)o1)N(Cc1ccco1)C(=O)c1snc(C(N)=O)c1N (configuration not stated) | 1.7% | -28.0% | ? | 2.6
Cc1cccn2c(=O)c3cc(C(=O)NCc4ccco4)c(=N)n(CCc4ccccc4)c3nc12 | 89.1µM* | 0.0% | 14.9 | -7.2
COc1ccccc1C(=O)NCCn1cc(SCC(=O)Nc2cc(C)on2)c2ccccc21 | -15.3% | 23.1µM* | -15.5 | 0.6
Oc1ccccc1N=Cc1sc2ccccc2c1Cl | 56.2µM* | -15.6% | 17.5 | -4.1
COc1ccc(N(CC(=O)Nc2ccc3c(c2)OCO3)S(=O)(=O)c2ccccc2)c(OC)c1 | -4.3% | 14.6µM* | 3.1 | -10.7
C[C@H](CO)N1C[C@H](C)[C@@H](CN(C)C(=O)Nc2ccc3c(c2)OCO3)Oc2ccc(NS(=O)(=O)c3ccccc3)cc2C1=O | . | 0.9% | 12.7 | .
COc1ccc(S(=O)(=O)Cc2ccc(C(=O)NCc3ccccc3OC)o2)cc1 | 27.7% | -1.6% | 36.3 | 2.5
COc1ccc2ccc(=O)oc2c1CC(=O)C(C)C | . | 16.4% | -15.4 | .
CC1CCN(CCCNC(=O)Cn2ncc3c([nH]c4ccccc43)c2=O)CC1 | 7.6% | ? | 5.7 | 11.2
CCOC(=O)c1sc2nc(CSc3ccccc3)nc(N3CCC(C(N)=O)CC3)c2c1C | ? | 18.3µM* | -1.3 | 4.3
O=C(Cc1cccc(NC(=O)C2CCCN(C(=O)C3CC3)C2)c1)Nc1cccc(C(=O)N2CCOCC2)c1 (configuration not stated) | . | . | -14.7 | .
CC(=O)c1sc2nc(-c3ccco3)ccc2c1N | 22.4µM* | ? | -0.9 | -0.7
